Measurements published in PubChem BioAssay AID1159580 (chemical genetic matrix, 2015).
Where “and” joins values, the source holds several entries; their conditions need not be identical. Equal entries are not always repeated. The campaign covered roughly 5,500 compounds. About 2,000 (36%) were called active. Inconclusive results (about 18%) are left out. No stated cut-off is given here; in the data, active means normalized growth mostly below about 0.91 (no sharp cut-off); inconclusive means no clear call, values can overlap the other calls; inactive means mostly above about 0.92. This is one part of the list.

Experiment: chemical genetic growth profiling, strain panel (AID 1159580);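 further: tested at 20 µM; growth read once vehicle control cultures reached saturation at 30 °C; 1 = growth at the plate median or of vehicle wells; lower values mean less growth of the strain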
Conditions: S. cerevisiae deletion strains, growth OD

Measured: normalized growth

CCn1cc(C(=O)O)c(=O)c2cnc(N3CCNCC3)nc21
inactive: locus YAL021C, strain ccr4, hits give low values 1.02 | locus YAL026C, strain drs2, hits give low values 1.03 | locus YAL030W, strain snc1, hits give low values 1.03 | locus YBL061C, strain skt5, hits give low values 1.04 | locus YBR009C, strain hhf1, hits give low values 1.02 | locus YBR021W, strain FUR4, hits give low values 0.997 | locus YBR023C, strain chs3, hits give low values 1.03 | locus YBR171W, strain sec66, hits give low values 1.04 | locus YBR229C, strain ROT2, hits give low values 0.98 | locus YBR231C, strain swc5, hits give low values 0.998 | locus YBR279W, strain paf1, hits give low values 1.01 | locus YCL011C, strain gbp2, hits give low values 1.04 | locus YCL016C, strain dcc1, hits give low values 1.01 | locus YCL029C, strain bik1, hits give low values 0.987 | locus YCL069W, strain vba3, hits give low values 1.02 | locus YCR088W, strain abp1, hits give low values 1.02 | locus YDL005C, strain med2, hits give low values 1 | locus YDL035C, strain GPR1, hits give low values 1.01 | locus YDL040C, strain nat1, hits give low values 1 | locus YDL074C, strain BRE1, hits give low values 1.06 | locus YDL101C, strain DUN1, hits give low values 0.994 | locus YDL134C, strain PPH21, hits give low values 0.986 | locus YDL185W, strain tfp1, hits give low values 0.985 | locus YDL192W, strain arf1, hits give low values 0.985 | locus YDR001C, strain nth1, hits give low values 1.01 | locus YDR069C, strain doa4, hits give low values 1.02 | locus YDR101C, strain arx1, hits give low values 1.01 | locus YDR137W, strain rgp1, hits give low values 1 | locus YDR159W, strain sac3, hits give low values 0.945 | locus YDR162C, strain NBP2, hits give low values 0.992 | locus YDR195W, strain ref2 0.975 | locus YDR297W, strain sur2, hits give low values 1 | locus YDR318W, strain mcm21, hits give low values 1.01 | locus YDR334W, strain swr1, hits give low values 1.02 | locus YDR335W, strain msn5, hits give low values 1.01 | locus YDR388W, hits give low values 0.993 | locus YDR392W, strain spt3, hits give low values 0.959 | locus YDR502C, strain sam2, hits give low values 1 | locus YEL003W, strain gim4, hits give low values 1.02 | locus YEL037C, strain rad23, hits give low values 1.01 | locus YEL061C, strain CIN8 (second series), hits give low values 1 | locus YEL061C, strain CIN8, hits give low values 0.995 | locus YER015W, strain faa2, hits give low values 1.02 | locus YER016W, strain bim1, hits give low values 1.02 | locus YER110C, hits give low values 0.987 | locus YER111C, strain swi4, hits give low values 1.02 | locus YER155C, strain BEM2 (second series), hits give low values 0.981 | locus YER155C, strain BEM2, hits give low values 0.983 | locus YER167W, strain BCK2, hits give low values 0.987 | locus YFR010W, strain ubp6, hits give low values 1 | locus YGL078C, strain dbp3, hits give low values 1 | locus YGL086W, strain mad1, hits give low values 1.01 | locus YGL167C, strain pmr1, hits give low values 1.01 | locus YGL173C, strain kem1, hits give low values 1 | locus YGL227W, strain vid30, hits give low values 1.01 | locus YGL240W, strain doc1, hits give low values 0.988 | locus YGL248W, strain PDE1, hits give low values 1 | locus YGL253W, strain hxk2, hits give low values 1.04 | locus YGR078C, strain PAC10, hits give low values 1.05 | locus YGR135W, strain pre9, hits give low values 0.963 | locus YGR252W, strain gcn5, hits give low values 1 | locus YHR013C, strain ard1, hits give low values 1.04 | locus YHR027C, strain rpn1, hits give low values 1.01 | locus YHR030C, strain SLT2, hits give low values 0.983 and 1.06 | locus YHR079C, strain IRE1 (second series), hits give low values 0.992 | locus YHR079C, strain IRE1, hits give low values 1.03 | locus YHR094C, strain hxt1, hits give low values 0.984 | locus YHR129C, strain ARP1, hits give low values 0.986 | locus YHR142W, strain chs7, hits give low values 1.04 | locus YHR200W, strain rpn10, hits give low values 0.988 | locus YIL066C, strain RNR3, hits give low values 1.01 | locus YIL073C, strain SPO22, hits give low values 0.961 | locus YIL125W, strain kgd1, hits give low values 0.993 | locus YIR030C, strain dcg1, hits give low values 0.986 | locus YJL092W, strain hpr5, hits give low values 1.02 | locus YJL095W, strain BCK1 (second series), hits give low values 1 | locus YJL095W, strain BCK1, hits give low values 1.03 and 1.04 | locus YJL115W, strain asf1, hits give low values 1 | locus YJL129C, strain trk1, hits give low values 1.04 | locus YJL134W, strain LCB3, hits give low values 0.983 | locus YJL154C, strain vps35, hits give low values 1.03 | locus YJL164C, strain tpk1, hits give low values 1.05 | locus YJL166W, strain qcr8, hits give low values 1.02 | locus YJL168C, strain set2, hits give low values 0.99 | locus YJL187C, strain SWE1 (second series), hits give low values 1.02 | locus YJL187C, strain SWE1, hits give low values 1.02 | locus YJR043C, strain POL32, hits give low values 1 | locus YJR066W, strain TOR1, hits give low values 1
